± gives the standard deviation of the averaged measurements.
Tested on: Drosophila ezoana antennal basiconic sensillum ab5
Experiment: odor-evoked OSN spike response (post minus pre-stimulus); higher = stronger neuronal excitation
Details: odor dilution: 10^-4
Protocol: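 Single sensillum recordings from antennal basiconic sensilla of D. ezoana. A 500 ms pulse of odorant (10^-4 in mineral oil or DMSO) was delivered; the response is the change in action potential frequency between the 1 s pre- and post-stimulus windows (spikes/s).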

**Q.** How did the “odor-evoked OSN spike response” value turn out when `CC(=O)OC/C=C(\C)CCC=C(C)C` [geranyl acetate] was run?
**A.** 112 ± 41 spikes/s

**Q.** `COc1cccc(OC)c1O` [Phenol, 2,6-dimethoxy- (powder)] was tested. Which “odor-evoked OSN spike response” value did it give?
**A.** 86.2 ± 29 spikes/s

**Q.** For `CC(=O)c1ccccc1` [Acetophenone], which “odor-evoked OSN spike response” value is on record?
**A.** 77.7 ± 24 spikes/s

From the supplement of paper PMC10477191
